Source: the supplement of paper PMC6992640
± gives the standard deviation of the averaged measurements.

Assays:
Assay in all cases: cell viability (% of vehicle); higher = less cytotoxic
Conditions in all cases: 10 µM; 72 h
[1] = tested on: HCI01 (cells of a triple-negative basal-like breast cancer xenograft)
[2] = tested on: HCI03 (cells of an ER-positive luminal breast cancer xenograft)
[3] = tested on: HCI09 (cells of a triple-negative luminal androgen receptor type breast cancer xenograft)
[4] = tested on: HCI11 (cells of an ER-positive luminal breast cancer xenograft)
[5] = tested on: HCI13 (cells of an ER-positive luminal breast cancer xenograft)
[6] = tested on: HCI16 (cells of a triple-negative basal-like breast cancer xenograft)
[7] = tested on: UCD52 (cells of a triple-negative basal-like breast cancer xenograft)
[8] = tested on: WHIM2 (cells of a triple-negative basal-like breast cancer xenograft)
[9] = tested on: WHIM30 (cells of a triple-negative basal-like breast cancer xenograft)
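Note: PDX cells carrying CMV promoter-driven luciferase, viability read as total photon flux per second by IVIS imaging following D-luciferin, vehicle control 0.1% DMSO.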

Row | SMILES | cell viability [1] | cell viability [2] | cell viability [3] | cell viability [4] | cell viability [5] | cell viability [6] | cell viability [7] | cell viability [8] | cell viability [9]
1 | Cc1nc2n(c(=O)c1CCN1CCC(c3noc4cc(F)ccc34)CC1)CCCC2O (configuration not stated) [Paliperidone] | 106 ± 11 | 172 | 94.6 ± 17 | 86.3 | 117 ± 4 | 113 | 113 ± 7.6 | 135 ± 24 | 127 ± 4.2
2 | CN(CCOc1ccc(NS(C)(=O)=O)cc1)CCc1ccc(NS(C)(=O)=O)cc1 [Dofetilide] | 101.7 ± 0.3 | 114 | 94.8 ± 5.2 | 94.2 | 97.8 ± 17 | 89.3 | 81.6 ± 13 | 90.2 ± 10 | 106 ± 5.1
3 | O=N[O-].[Na+] [Sodium Nitrite] | 104 ± 6.4 | 95.5 | 90.5 ± 4.7 | 91.5 | 55.8 ± 2.9 | 108 | 84 ± 5.8 | 114 ± 17 | 116 ± 21
4 | Br.COc1ccc2c3c1O[C@H]1C[C@@H](O)C=C[C@@]31CCN(C)C2 [Galanthamine HBr] | 113 ± 6.7 | 102 | 97.02 ± 0.17 | 93.2 | 80.4 ± 8.2 | 73.8 | 97.8 ± 2.6 | 79.7 ± 12 | 118 ± 24
5 | COCC1=C(C(=O)OC(C)OC(=O)OC(C)C)N2C(=O)[C@@H](NC(=O)/C(=N\OC)c3csc(N)n3)[C@H]2SC1 (some centres not stated) [Cefpodoxime Proxetil] | 106 ± 3.7 | 176 | 102 ± 11 | 103 | 109 ± 18 | 133 | 99.2 ± 12 | 106 ± 3.2 | 105 ± 12
6 | [O-][n+]1cccc(CO)c1 [Mepiroxol] | 117 ± 13 | 119 | 105.2 ± 0.98 | 103 | 99.24 ± 0.22 | 97 | 90.9 ± 8.7 | 95.7 ± 9.9 | 139 ± 26
7 | Nc1nc(CC(=O)Nc2ccc(CCNCC(O)c3ccccc3)cc2)cs1 (configuration not stated) [Mirabegron (YM178)] | 127 ± 6.3 | 109 | 136 ± 51 | 107 | 140 ± 13 | 137 | 82.2 ± 9.6 | 97 ± 19 | 132 ± 4.2
8 | Nc1ccc(S(=O)(=O)Nc2nccs2)cc1 [Sulfathiazole] | 102 ± 30 | 140 | 93.4 ± 7.8 | 84.5 | 197 ± 28 | 116 | 96.5 ± 11 | 98.2 ± 6.3 | 110 ± 8.6
9 | CC(C(=O)O)c1ccc2c(c1)CC(=O)c1ccccc1S2 (configuration not stated) [Zaltoprofen] | 124 ± 32 | 120 | 95.5 ± 26 | 103 | 134 ± 6.7 | 112 | 77.9 ± 11 | 98 ± 13 | 82.8 ± 5.6
10 | CCCc1nn(C)c2c(=O)nc(-c3cc(S(=O)(=O)N4CCN(C)CC4)ccc3OCC)[nH]c12 [Sildenafil] | 83.6 ± 6.4 | 101 | 82.8 ± 18 | 73.3 | 73.7 ± 3.3 | 103 | 82.8 ± 2.1 | 92.4 ± 1 | 105.82 ± 0.018
11 | CC(=O)OCC(=O)NCCCOc1cccc(CN2CCCCC2)c1.Cl [Roxatidine Acetate HCl] | 175 ± 22 | 118 | 121 ± 11 | 120 | 141 ± 22 | 131 | 95.5 ± 9.9 | 106 ± 3.1 | 128 ± 15
12 | FC(F)(F)c1ccc(C=Cc2nc(COc3ccc(CCCCn4ccnn4)cc3)co2)cc1 [Mubritinib (TAK 165)] | 111 ± 4 | 89.9 | 26.1 ± 3.1 | 62.2 | 65.54 ± 0.49 | 124 | 56.43 ± 0.074 | 120 ± 31 | 63.1 ± 6.1
13 | COc1ccc2c(c1)c(CC(=O)O)c(C)n2C(=O)c1ccc(Cl)cc1 [Indomethacin] | 106 ± 20 | 88.7 | 96.7 ± 1.1 | 79.2 | 105 ± 4.9 | 92 | 72.4 ± 13 | 92.1 ± 4.3 | 93 ± 5.3
14 | CC1OC(n2cc(F)c(=O)[nH]c2=O)C(O)C1O (configuration not stated) [Doxifluridine] | 67.1 ± 35 | 152 | 89.8 ± 12 | 110 | 104 ± 7.4 | 148 | 93 ± 19 | 102 ± 19 | 175.4 ± 0.91
15 | CCN(CC)CCOC(=O)C1(C2CCCCC2)CCCCC1.Cl [Dicyclomine HCl] | 126 ± 7.2 | 123 | 102 ± 11 | 99.7 | 90.1 ± 10 | 141 | 68.6 ± 1.9 | 104 ± 1.9 | 117 ± 2.5
16 | O=C(O)C1=COC(OC2OC(CO)C(O)C(O)C2O)C2C(CO)=CCC12 (configuration not stated) [Geniposidic acid] | 99.5 ± 9.7 | 150 | 93.7 ± 17 | 95.6 | 107 ± 12 | 110 | 99.8 ± 10 | 94.3 ± 6 | 143.2 ± 0.61
17 | Cl.c1ccc(CN(CC2=NCCN2)c2ccccc2)cc1 [Antazoline HCl] | 133.9 ± 0.91 | 123 | 103 ± 1.1 | 119 | 109 ± 9.2 | 144 | 66.7 ± 18 | 92.52 ± 0.86 | 102 ± 8.3
18 | CC(=O)OCC[N+](C)(C)C.[Cl-] [Acetylcholine Chloride] | 104 ± 23 | 85.8 | 95.1 ± 7.5 | 87.1 | 101 ± 9.6 | 97.8 | 69.3 ± 1.8 | 96.7 ± 6.8 | 107 ± 21
19 | CC(=O)N(c1onc(C)c1C)S(=O)(=O)c1ccc(N)cc1 [Sulfisoxazole Acetyl] | 90.9 ± 1.4 | 116 | 90.9 ± 11 | 95.7 | 95.2 ± 3.5 | 104 | 92.77 ± 0.54 | 106 ± 3.9 | 103 ± 1.9

Row | SMILES | cell viability [1] | cell viability [2] | cell viability [3] | cell viability [4] | cell viability [5] | cell viability [6] | cell viability [7] | cell viability [8] | cell viability [9]
20 | COS(=O)(=O)[O-].C[N+]1(C)CCC(=C(c2ccccc2)c2ccccc2)CC1 [Diphemanil Methylsulfate] | 101 ± 3 | 121 | 97.8 ± 12 | 109 | 119 ± 5.8 | 84.7 | 94.5 ± 13 | 96.7 ± 19 | 161.9 ± 0.26
21 | Cc1cc(NS(=O)(=O)c2ccc(N)cc2)no1 [Sulfamethoxazole] | 115 ± 29 | 127 | 107 ± 30 | 95.4 | 120 ± 1.2 | 154 | 99.6 ± 4.2 | 117.5 ± 0.64 | 196 ± 4
22 | COc1ccc(C2CNC(=O)C2)cc1OC1CCCC1 (stereo not drawn) [S- (+)-Rolipram] | 144 ± 9 | 152 | 94.4 ± 32 | 121 | 144 ± 31 | 136 | 99.5 ± 11 | 117.8 ± 0.47 | 134 ± 9.9
23 | CN(C)CCc1c[nH]c2ccc(Cn3cncn3)cc12.O=C(O)c1ccccc1 [Rizatriptan Benzoate] | 108 ± 11 | 118 | 137 ± 72 | 121 | 110 ± 21 | 106 | 102 ± 9.9 | 86.3 ± 21 | 124 ± 6.5
24 | CN(CC=CC#CC(C)(C)C)Cc1cccc2ccccc12 [Terbinafine] | 105 ± 5.9 | 114 | 136 ± 70 | 108 | 111 ± 26 | 139 | 106 ± 3 | 73.1 ± 24 | 117 ± 3.4
25 | COCCCOc1cc(CC(CC(N)C(O)CC(C(=O)NCC(C)(C)C(N)=O)C(C)C)C(C)C)ccc1OC.COCCCOc1cc(CC(CC(N)C(O)CC(C(=O)NCC(C)(C)C(N)=O)C(C)C)C(C)C)ccc1OC.O=C(O)C=CC(=O)O (configuration not stated) [Aliskiren Hemifumarate] | 117 ± 11 | 157 | 107 ± 8.5 | 97.2 | 107 ± 2.1 | 148 | 108 ± 13 | 123 ± 14 | 140 ± 14
26 | Cl.O=C1OC(CN2CCOCC2)CN1N=Cc1ccc([N+](=O)[O-])o1 (configuration not stated) [Furaltadone HCl] | 75.8 ± 23 | 153 | 46.7 ± 22 | 63.7 | 94.2 ± 14 | 97 | 135 ± 13 | 42.7 ± 10 | 96 ± 4.8
27 | Cl.Clc1cccc(Cl)c1NC1=NCCN1 [Clonidine HCl] | 132 ± 6.9 | 127 | 99 ± 9 | 114 | 111 ± 6.8 | 135 | 94.9 ± 3.3 | 104 ± 15 | 124.6 ± 0.22
28 | Cl.Cl.NCCc1cnc[nH]1 [Histamine 2HCl] | 118 ± 14 | 129 | 105 ± 8.2 | 105 | 124 ± 16 | 111 | 87.8 ± 4.6 | 81.3 ± 5.9 | 122 ± 5.2
29 | CCCc1nc(C)c2c(=O)nc(-c3cc(S(=O)(=O)N4CCN(CC)CC4)ccc3OCC)[nH]n12 [Vardenafil] | 98.2 ± 24 | 169 | 113 ± 14 | 97.3 | 102 ± 5.5 | 127 | 109 ± 12 | 97.77 ± 0.38 | 107 ± 1.9
30 | COc1cc2nc(N(C)CCCNC(=O)C3CCCO3)nc(N)c2cc1OC.Cl (configuration not stated) [Alfuzosin HCl] | 103 ± 3 | 97.4 | 105 ± 8.8 | 113 | 101 ± 24 | 113 | 91.6 ± 8.4 | 85.5 ± 3 | 133 ± 8.8
31 | O=C(O)CSCC(=O)NC1CCSC1=O (configuration not stated) [Erdosteine] | 105 ± 12 | 125 | 108 ± 27 | 108 | 87.3 ± 5.8 | 134 | 94.1 ± 8.3 | 119 ± 33 | 177 ± 44
32 | Cc1ccc(S(=O)(=O)NC(=O)NN2CC3CCCC3C2)cc1 (configuration not stated) [Gliclazide] | 93.2 ± 72 | 143 | 90.8 ± 21 | 90.2 | 105 ± 4.1 | 122 | 95.6 ± 12 | 125 ± 8.1 | 125 ± 9.6
33 | COCCCN1CCC(NC(=O)c2cc(Cl)c(N)c3c2OCC3)CC1 [Prucalopride] | 86.2 ± 8.4 | 134 | 99.9 ± 20 | 94.2 | 120 ± 13 | 122 | 89.3 ± 11 | 91.4 ± 9.2 | 123 ± 2.2
34 | COc1nc(C)nc(Cl)c1NC1=NCCN1 [Moxonidine] | 102 ± 7.2 | 116 | 103 ± 15 | 115 | 98.9 ± 5.5 | 95.3 | 82.9 ± 13 | 116 ± 12 | 118 ± 8.7
35 | CCCCCN(C)CCC(O)(P(=O)([O-])O)P(=O)(O)O.O.[Na+] [Ibandronate sodium] | 113 ± 30 | 93.2 | 107 ± 19 | 101 | 126 ± 20 | 138 | 115 ± 5.5 | 130 ± 14 | 128 ± 22
36 | COC(=O)C1=COC(OC2OC(CO)C(O)C(O)C2O)C2C(CO)=CCC12 (configuration not stated) [Geniposide] | 104 ± 24 | 158 | 104 ± 21 | 98.3 | 95.3 ± 7.7 | 116 | 116 ± 1.3 | 83.6 ± 4.8 | 96.53 ± 0.79
37 | CCCNS(=O)(=O)Nc1ncnc(OCCOc2ncc(Br)cn2)c1-c1ccc(Br)cc1 [Macitentan] | 75.9 ± 56 | 109 | 65 ± 16 | 91.4 | 51.7 ± 28 | 91.8 | 75.383 ± 0.03 | 77.1 ± 37 | 101.4 ± 0.41
38 | COc1cc2nc(N3CCN(C(=O)C4CCCO4)CC3)nc(N)c2cc1OC.Cl.O.O (configuration not stated) [Terazosin HCl] | 137 ± 8 | 116 | 110 ± 19 | 101 | 104 ± 2 | 123 | 85.8 ± 15 | 113 ± 5.9 | 114 ± 12
